From PubChem
SENP7 inh: blocks the human protease SENP7 | Q9BQF6 | recombinant SENP7, Z-RLRGG-aminoluciferin luminescence, 40 min | inhibition, % at 5 µM | actives 1.5% (n = 330,000);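 active = inhibition above about 50% at the single test dose, limit read from the data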;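 also: plate controls were DMSO with enzyme for no effect and no enzyme buffer wells for full effect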
Target sequence (Q9BQF6 706-1050 limits assumed): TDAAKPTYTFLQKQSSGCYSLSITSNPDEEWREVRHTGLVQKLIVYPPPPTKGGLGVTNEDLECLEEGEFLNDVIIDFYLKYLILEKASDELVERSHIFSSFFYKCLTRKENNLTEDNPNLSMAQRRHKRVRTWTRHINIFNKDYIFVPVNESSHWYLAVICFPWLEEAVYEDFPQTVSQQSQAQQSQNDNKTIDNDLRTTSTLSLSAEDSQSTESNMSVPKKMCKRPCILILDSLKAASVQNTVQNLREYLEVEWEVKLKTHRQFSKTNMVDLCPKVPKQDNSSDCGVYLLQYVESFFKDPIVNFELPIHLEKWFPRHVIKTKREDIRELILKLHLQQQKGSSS
SENP8 block-1: blocks human SENP8 cleavage of Nedd8 substrate; Q96LD8; recombinant SENP8, Nedd8 substrate fluorescence; inhibition, % at 20 µM; actives 0.64% (n = 360,000); AID 602440; in the data active = inhibition mostly above about 40%, no sharp cut-off; inactive = mostly below about 27%
TRAIL sens C8: caspase-8 TRAIL sensitization. NB7+C8 cells + TRAIL, ATPlite viability luminescence. inhibition (viability loss, TRAIL sensitization), % at 10 µM. actives 1% (n = 360,000);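 active = compounds causing at least 50% loss of cell viability in the single-dose screen, relative to plate controls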
SENP6 inh: SENP6 protease inhibition. Q9GZR1. Recombinant SENP6 catalytic domain, aminoluciferin luminescence. inhibition, % at 10 µM. actives 1.8% (n = 330,000);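 active = inhibition above about 50% at the single tested dose, limit read from the data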;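 also: plate controls were DMSO wells with enzyme for no effect and DMSO wells lacking enzyme for full effect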
PPC-1+TRAIL kill: kills PPC-1 cancer cells in the presence of TRAIL; PPC-1 cells + TRAIL, ATPLite viability luminescence; cell killing (% activity), % at 4 µM or 5 µM; actives 0.41% (n = 220,000);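 active = cell killing above 50% in the first pass at 4 µM, then a duplicate retest at 5 µM averaging 50% or more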;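 also: plate controls were cells with TRAIL plus DMSO for no effect and medium-only wells lacking cells for full effect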
SENP8 block-2: blocks the human protease SENP8 | Q96LD8 | purified SENP8, Z-RLRGG-aminoluciferin cleavage, luminescence | inhibition, % at 10 µM | actives 1.2% (n = 330,000) | AID 2540; in the data active = inhibition above about 50%
SENP8 conf: confirmation of human SENP8 protease inhibitors; shares compounds with SENP7 inh; Recombinant SENP8, Z-RLRGG-aminoluciferin luminescence, 60 min; inhibition, % at 12.5 µM; actives 40% (n = 6,200); AID 488912;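 active = mean inhibition across replicates above about 50%, limit read from the data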
SENP6 confirm: confirmation of human SENP6 protease inhibitors. shares compounds with SENP7 inh. inhibition, % at 12.5 µM. actives 58% (n = 6,200). recombinant SENP6, Z-RLRGG-aminoluciferin luminescence
SENP7 confirm: human SENP7 inhibition, confirmed; shares compounds with SENP7 inh; recombinant SENP7, Z-RLRGG-aminoluciferin luminescence, 40 min; inhibition, % at 12.5 µM; actives 69% (n = 6,200)
Casp3 select: inhibits human caspase-3 in SENP selectivity test | shares compounds with SENP7 inh | inhibition, % at 12.5 µM | actives 60% (n = 6,200) | purified caspase-3, Z-DEVD-aminoluciferin luminescence, 60 min;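 active = mean inhibition above about 50%, limit read from the data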;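 also: plate controls were enzyme with DMSO for no effect and wells without caspase-3 for full effect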
Target sequence (P42574 28-227 limits assumed): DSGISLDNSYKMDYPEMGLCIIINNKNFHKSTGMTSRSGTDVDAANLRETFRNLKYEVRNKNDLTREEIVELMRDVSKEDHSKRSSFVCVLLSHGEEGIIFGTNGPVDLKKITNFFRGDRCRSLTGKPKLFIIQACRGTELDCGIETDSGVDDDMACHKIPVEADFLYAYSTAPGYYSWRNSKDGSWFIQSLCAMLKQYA
Luc interf: luminescence interference (SENP counter-screen) | shares compounds with SENP7 inh | Pre-incubated SENP8/Z-RLRGG-aminoluciferin, luciferase luminescence interference | inhibition, % at 12.5 µM | actives 39% (n = 6,200) | AID 488919;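 active = mean inhibition above about 50% when retested at one dose, limit read from the data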;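 also: plate controls were DMSO wells with completed reaction for no effect and substrate without enzyme for full effect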
* = called active by the depositor; nt = not tested or not shown. Hits are enriched below; roughly 3% of the tested compounds scored in any of these assays.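 The calls were made as follows, unless noted: active = mean inhibition above about 50% in the one-dose retest (limit read from the data); inactive = the rest.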

SMILES | SENP7 inh | SENP8 block-1 | TRAIL sens C8 | SENP6 inh | PPC-1+TRAIL kill | SENP8 block-2 | SENP8 conf | SENP6 confirm | SENP7 confirm | Casp3 select | Luc interf
Oc1ccc(-c2csc(-c3ccccc3)n2)cc1O | 29 | 13 | 22 | 54* | 12 | 36 | 60* | 56* | 73* | 10 | 68*
Cc1cc(-n2c(C)cc(C(=O)COc3ccc(F)c(F)c3)c2C)no1 | 40 | 2 | 7 | 64* | nt | 46 | 60* | 59* | 81* | 48 | 26
Cc1ccc(OCc2nc(-c3ccccn3)no2)cc1 | 60* | 3 | 21 | 40 | 10 | 23 | 43 | 45 | 80* | 71* | 44
CCOc1ccc(NC(=O)Nc2ccc3nsnc3c2)cc1 | -1 | -6 | 5 | -8 | 18 | -6 | nt | nt | nt | nt | nt
COc1ccc(C/C(=N\OC(C)=O)c2ccc(OC)cc2)cc1 | 98* | 10 | -1 | 96* | nt | 91* | 92* | 96* | 102* | 96* | 95*
O=c1c2cc(F)ccc2sn1-c1ccc(F)cc1 | 44 | 7 | -8 | 93* | nt | 88* | 92* | 93* | 100* | 92* | 86*
CCCn1c(NC(=O)c2ccc(C)cc2)nc2ccccc21 | 13 | -111 | 12 | -9 | 0 | -14 | nt | nt | nt | nt | nt
Cc1ccccc1NC(=O)c1onc2c1CCCC2 | 55* | 8 | 23 | 83* | 16 | 66* | 22 | 63* | 90* | 85* | 72*
Cc1cc2cc(CNC(=O)c3ccc(C)c([N+](=O)[O-])c3)ccc2[nH]1 | 2 | 4 | 0 | -2 | 13 | -5 | nt | nt | nt | nt | nt
O=C(COc1cc(F)ccc1[N+](=O)[O-])Nc1ccc(N2CCCCC2)cc1 | -17 | 13 | 11 | -13 | nt | -13 | nt | nt | nt | nt | nt
Cc1ccc(SCCC(=O)Nc2ccccc2Br)cc1 | 38 | 5 | -6 | 58* | 18 | 39 | 49 | 44 | 78* | 48 | 51*
CCN(CC)c1ccc(C(=O)OCC(=O)Nc2sccc2C#N)cc1 | 6 | -10 | -3 | 69* | -5 | 21 | 38 | 42 | 70* | 21 | 37
C/C(=N\NC(=O)c1ccoc1C)c1ccccc1 | 69* | 20 | 6 | 73* | 18 | 51* | 11 | 60* | 87* | 84* | 50
N#Cc1c(/N=C/c2ccco2)sc2c1CCCCC2 | 96* | 20 | 3 | 92* | 7 | 94* | 4 | 98* | 69* | 75* | 22
CCN1CCN(S(=O)(=O)c2ccc(Cl)c(C(=O)NCc3ccco3)c2)CC1 | -15 | -18 | -4 | -6 | nt | -7 | nt | nt | nt | nt | nt
O=C1C(=O)N(Cc2ccccc2)C(=O)N1CCN1C(=O)c2ccccc2C1=O | -9 | 9 | 1 | -39 | -2 | -11 | nt | nt | nt | nt | nt
CN(C)C(=O)COC(=O)c1ccccc1Nc1ccc(SC(F)F)cc1 | 62* | -172 | 23 | -4 | 23 | 52* | 30 | 60* | 84* | 25 | 6
Cc1cc(C)c2c(N)c3ccccc3nc2n1 | 0 | -280 | 12 | 8 | 48 | 2 | nt | nt | nt | nt | nt
CC(=O)N1CCN(c2ccc([N+](=O)[O-])c(NCc3cccnc3)c2)CC1 | -12 | 19 | -9 | -8 | -6 | -3 | nt | nt | nt | nt | nt
Cc1ccc(C2(c3ccc(C)cc3)CC2C(=O)NC(C)C)cc1 (centres undefined) | 0 | 13 | 0 | -23 | nt | -5 | nt | nt | nt | nt | nt
CNC(=O)COC(=O)c1ccccc1C(=O)c1ccc(Cl)c([N+](=O)[O-])c1 | nt | 10 | 9 | nt | 2 | nt | nt | nt | nt | nt | nt
Cc1cc(/C(N)=N/OC(=O)c2ccc(Cl)cc2)no1 | 94* | 31 | 14 | 85* | 12 | 80* | 24 | 86* | 97* | 92* | 21
Cc1occc1C(=O)Nc1cc(C(C)(C)C)on1 | 97* | 21 | 14 | 96* | 16 | 93* | 93* | 95* | 102* | 97* | 95*
CC(C)(C)C(=O)Nc1sc(-c2ccccc2)cc1C(=O)O | 30 | -194 | 30 | 58* | -5 | 19 | 39 | 30 | 70* | 40 | 52*
COc1cccc(NC(=O)c2ccc3c(c2)CCCC3)c1 | 100* | 4 | 65* | 98* | nt | 96* | 98* | 99* | 102* | 97* | 94*
SMILES | SENP7 inh | SENP8 block-1 | TRAIL sens C8 | SENP6 inh | PPC-1+TRAIL kill | SENP8 block-2 | SENP8 conf | SENP6 confirm | SENP7 confirm | Casp3 select | Luc interf
O=C1NC(=O)/C(=C/c2ccc(-c3cccc([N+](=O)[O-])c3)o2)S1 | 55* | 27 | -15 | 86* | nt | 66* | 78* | 60* | 43 | 21 | 15
CCCCN(CC)C(=O)c1cc2cc3ccc(OC)cc3nc2o1 | 22 | -304 | 0 | -25 | -6 | 4 | nt | nt | nt | nt | nt
COc1ccc(NC(=O)Nc2nc(C(N)CC(C)C)cs2)cc1 (centres undefined) | nt | 11 | 7 | nt | nt | nt | nt | nt | nt | nt | nt
CCOC(=O)c1cc(NC(=O)Nc2ccc(Br)cc2)c(C)nc1C | -5 | 14 | -5 | 14 | 8 | 6 | nt | nt | nt | nt | nt
C=CCOC(=O)C1=C[C@@H](c2ccc3c(c2)OCO3)C[C@@H](OCc2ccc(CO)cc2)O1 | -10 | -87 | -14 | -5 | 4 | -2 | nt | nt | nt | nt | nt
C/C(=N/NC(=O)c1ccccn1)c1ccc(O)cc1 | -5 | -8 | 16 | 10 | 7 | -5 | nt | nt | nt | nt | nt
O=c1[nH]c(Nc2ccccc2)cc2ccccc12 | 94* | -414 | -6 | 89* | -2 | 96* | 55* | 80* | 59* | 25 | 18
O=C(Nc1ccc(N2CCCC2)cc1)c1cccc(F)c1 | 93* | 20 | 12 | 94* | 23 | 89* | 87* | 86* | 96* | 80* | 75*
Cc1cccc(-c2cnn(-c3ccccc3)c2N)c1 | 66* | 7 | 21 | 50* | nt | 44 | 42 | 42 | 81* | 64* | 64*
O=C(Nc1ccc(Cl)cn1)c1ccc2c(Cl)c3c(nc2c1)CCC3 | 71* | -3 | 57* | 2 | 47 | 1 | -20 | -18 | 11 | 27 | 3
